Potency data for 29 compounds are collected here from PubChem BioAssay (Tox21).

The target in assay [1] is Acetylcholinesterase (Homo sapiens) (UniProt P22303). The experiment in a line: Acetylcholinesterase (AChE) small molecule antagonists: fluorescence cell-based qHTS assay (AID 1347398; calls by dose curve; note: nearly all actives have a fitted effect of over 50% in size). The settings on record: Potency: AChE activity. In short, it runs like this:
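Cellular AChE activity read as thiocholine from acetylthiocholine hydrolysis, detected by Thiolite Green fluorescence at 490/520 nm after 40 min at room temperature. Compounds were pre-incubated 30 min at 37 C on adherent SH-SY5Y cells.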
Background: qHTS replaces the single test concentration by a dilution series.

Assay [2] has the same target. As to the kind of experiment: Acetylcholinesterase (AChE) small molecule antagonists: enzyme-based qHTS assay with human liver microsomes (AID 1347399; calls by dose curve; note: nearly all actives have a fitted effect of over 60% in size). The following applies: Potency: qHTS inhibition. In short, it runs like this:
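Recombinant human AChE (50 mU/mL in the enzyme mix) and human liver microsomes (0.25 mg/mL final) were preincubated with compound and NADPH (0.25 mg/mL final) for 30 min at 37 C. Acetylthiocholine/DTNB was then added; thiocholine was read colorimetrically after 10 min at room temperature.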

Assay [3] has as its target Cytochrome P450 2D6 (Homo sapiens) (UniProt P10635). The experiment in a line: Cytochrome P450 Family 2 Subfamily D Member 6 (CYP2D6) small molecule antagonists: luciferase reporter qHTS assay (AID 1671196). Note: nearly all actives have a fitted effect of over 50% in size. Note: potency is the fitted concentration of half-maximal effect. In short, it runs like this:
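Luminogenic proluciferin substrate, CYP2D6 enzyme; 10 min RT preincubation with compound, NADPH regeneration system added, 1 h RT. Stop/detection reagent, 20 min RT, luminescence read (RLU). Signal proportional to CYP activity.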
Background: In a reporter assay the amount or activity of a reporter protein is the signal.

Assay [4] addresses Cytochrome P450 2C19 (Homo sapiens) (UniProt P33261). As to the kind of experiment: Cytochrome P450 Family 2 Subfamily C Member 19 (CYP2C19) small molecule antagonists: luciferase reporter qHTS assay (AID 1671197). Note: nearly all actives have a fitted effect of over 65% in size. Note: potency is the fitted concentration of half-maximal effect. In a few lines: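 Inhibition of CYP2C19 was scored from loss of luminescence in a P450-Glo proluciferin substrate assay, NADPH-started and run 1 h at 37C, with ketoconazole as positive control.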

Assay [5] concerns the target Cytochrome P450 1A2 (Homo sapiens) (UniProt P05177). The experiment in a line: Cytochrome P450 Family 1 Subfamily A Member 2 (CYP1A2) small molecule antagonists: luciferase reporter qHTS assay (AID 1671199). Note: nearly all actives have a fitted effect of over 50% in size. Note: potency is the fitted concentration of half-maximal effect. In short, it runs like this:
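Luminescence readout (relative luminescence units) after luciferin detection reagent, 20 min RT. Preceded by 1 h room-temperature CYP1A2 reaction with NADPH regeneration solution following 10 min compound preincubation with enzyme and proluciferin substrate. Furafylline positive control.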

Assay [6] has as its target Voltage-gated inwardly rectifying potassium channel KCNH2 (Homo sapiens) (UniProt Q12809). As to the kind of experiment: Human Ether-a-go-go-Related Gene (hERG) channel small molecule antagonists: fluorescence cell-based qHTS assay (AID 1671200). Note: nearly all actives have a fitted effect of over 50% in size. Note: potency is the fitted concentration of half-maximal effect. In short, it runs like this: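 Thallium flux as potassium surrogate: FluxOR II dye loaded 1 h at room temperature into hERG-expressing U2OS cells, then stimulus buffer added after 10 min. Kinetic 480 nm excitation/540 nm emission read, 2 min.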
(The hERG channel carries a current that helps repolarise heart muscle cells.)

Assay [7] has as its target Cytochrome P450 3A4 (Homo sapiens) (UniProt P08684). As to the kind of experiment: Cytochrome P450 Family 3 Subfamily A Member 4 (CYP3A4) small molecule antagonists: luciferase reporter qHTS assay (AID 1671201). Note: nearly all actives have a fitted effect of over 50% in size. Note: potency is the fitted concentration of half-maximal effect. In short, it runs like this: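 Recombinant human CYP3A4 converts a proluciferin substrate to luciferin over 1 h at room temperature after NADPH regeneration solution is added (compound preincubated 10 min); detection reagent stops reaction, luminescence read 20 min later as relative units.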

Assay [8] addresses Cytochrome P450 2C9 (Homo sapiens) (UniProt P11712). The experiment in a line: Cytochrome P450 Family 2 Subfamily C Member 9 (CYP2C9) small molecule antagonists: luciferase reporter qHTS assay (AID 1671198). Note: nearly all actives have a fitted effect of over 50% in size. Note: potency is the fitted concentration of half-maximal effect. In a few lines:
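Enzyme-substrate mix preincubated with compound 10 min at room temperature; reaction started with NADPH regeneration solution, 1 h 37C. Luminescent luciferin product read after 20 min detection reagent.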

The structures appear in SMILES notation. A number with no mark means an inactive call. Inconclusive results are not listed. Active and inactive are the calls of the source. Unless noted, calls come from the whole dose curve; as a rule, active = well fitted curve in the direction sought with a large enough effect in the repeat runs; inconclusive = weak or mixed curves; inactive = no such curve, though single readings can be large; an effect the other way counts as inactive or inconclusive.

Cytochrome P450 2D6 (Homo sapiens), sequence (P10635 whole entry, looked up): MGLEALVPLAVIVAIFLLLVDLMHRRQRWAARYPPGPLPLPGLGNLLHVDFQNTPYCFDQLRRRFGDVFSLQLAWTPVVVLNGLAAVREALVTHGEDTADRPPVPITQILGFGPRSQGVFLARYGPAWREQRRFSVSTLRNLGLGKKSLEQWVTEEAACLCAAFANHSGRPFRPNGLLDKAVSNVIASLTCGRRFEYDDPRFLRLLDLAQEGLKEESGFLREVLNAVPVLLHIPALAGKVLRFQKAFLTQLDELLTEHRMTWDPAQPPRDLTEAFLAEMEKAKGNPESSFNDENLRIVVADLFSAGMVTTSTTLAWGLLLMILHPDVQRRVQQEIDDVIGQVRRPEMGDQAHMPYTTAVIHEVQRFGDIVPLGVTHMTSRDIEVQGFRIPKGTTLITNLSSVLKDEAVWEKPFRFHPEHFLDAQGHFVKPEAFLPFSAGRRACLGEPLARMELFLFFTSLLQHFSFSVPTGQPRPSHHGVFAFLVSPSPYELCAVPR
Cytochrome P450 2C19 (Homo sapiens), sequence (P33261 whole entry, looked up): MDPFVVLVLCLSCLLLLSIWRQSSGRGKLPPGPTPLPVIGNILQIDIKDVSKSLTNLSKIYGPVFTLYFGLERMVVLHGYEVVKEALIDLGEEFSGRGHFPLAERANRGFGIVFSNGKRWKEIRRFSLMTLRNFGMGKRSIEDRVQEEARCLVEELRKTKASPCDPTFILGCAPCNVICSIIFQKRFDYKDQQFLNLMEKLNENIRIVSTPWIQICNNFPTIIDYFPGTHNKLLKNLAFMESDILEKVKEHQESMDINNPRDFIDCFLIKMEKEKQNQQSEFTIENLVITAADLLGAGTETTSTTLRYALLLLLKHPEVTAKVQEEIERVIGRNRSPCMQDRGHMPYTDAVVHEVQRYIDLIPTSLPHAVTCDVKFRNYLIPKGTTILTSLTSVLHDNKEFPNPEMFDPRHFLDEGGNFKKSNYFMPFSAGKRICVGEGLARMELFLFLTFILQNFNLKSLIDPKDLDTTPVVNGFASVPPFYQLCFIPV
Cytochrome P450 1A2 (Homo sapiens), sequence (P05177 whole entry, looked up): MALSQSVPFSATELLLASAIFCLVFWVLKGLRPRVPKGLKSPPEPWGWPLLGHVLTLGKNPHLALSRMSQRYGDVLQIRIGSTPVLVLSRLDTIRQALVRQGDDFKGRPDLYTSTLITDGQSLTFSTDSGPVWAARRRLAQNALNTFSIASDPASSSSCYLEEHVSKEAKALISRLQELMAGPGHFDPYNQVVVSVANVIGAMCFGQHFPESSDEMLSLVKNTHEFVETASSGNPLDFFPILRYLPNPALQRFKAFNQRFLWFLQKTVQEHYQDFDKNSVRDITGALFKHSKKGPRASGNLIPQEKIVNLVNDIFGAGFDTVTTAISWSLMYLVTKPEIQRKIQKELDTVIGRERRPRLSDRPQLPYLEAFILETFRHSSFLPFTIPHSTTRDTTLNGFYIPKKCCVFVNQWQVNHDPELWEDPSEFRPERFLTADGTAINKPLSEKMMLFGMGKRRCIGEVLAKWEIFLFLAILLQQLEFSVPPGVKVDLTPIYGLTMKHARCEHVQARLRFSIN
Acetylcholinesterase (Homo sapiens), sequence (P22303 whole entry, looked up): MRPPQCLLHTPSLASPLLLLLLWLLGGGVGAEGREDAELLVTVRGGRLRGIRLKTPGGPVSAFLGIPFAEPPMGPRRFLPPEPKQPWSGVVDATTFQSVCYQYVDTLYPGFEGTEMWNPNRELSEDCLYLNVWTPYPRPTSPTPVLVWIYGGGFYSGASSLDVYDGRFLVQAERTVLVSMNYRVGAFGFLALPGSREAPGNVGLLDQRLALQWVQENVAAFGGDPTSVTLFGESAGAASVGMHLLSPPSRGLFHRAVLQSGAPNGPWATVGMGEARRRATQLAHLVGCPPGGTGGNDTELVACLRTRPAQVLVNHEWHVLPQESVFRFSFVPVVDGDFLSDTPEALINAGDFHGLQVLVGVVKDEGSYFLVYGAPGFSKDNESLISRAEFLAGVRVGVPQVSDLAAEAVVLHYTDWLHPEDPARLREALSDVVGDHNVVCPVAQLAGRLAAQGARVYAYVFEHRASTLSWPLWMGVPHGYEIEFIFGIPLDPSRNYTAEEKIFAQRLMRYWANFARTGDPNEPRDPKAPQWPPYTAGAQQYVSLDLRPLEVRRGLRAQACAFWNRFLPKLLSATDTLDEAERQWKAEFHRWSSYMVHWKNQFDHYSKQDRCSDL
Cytochrome P450 3A4 (Homo sapiens), sequence (P08684 whole entry, looked up): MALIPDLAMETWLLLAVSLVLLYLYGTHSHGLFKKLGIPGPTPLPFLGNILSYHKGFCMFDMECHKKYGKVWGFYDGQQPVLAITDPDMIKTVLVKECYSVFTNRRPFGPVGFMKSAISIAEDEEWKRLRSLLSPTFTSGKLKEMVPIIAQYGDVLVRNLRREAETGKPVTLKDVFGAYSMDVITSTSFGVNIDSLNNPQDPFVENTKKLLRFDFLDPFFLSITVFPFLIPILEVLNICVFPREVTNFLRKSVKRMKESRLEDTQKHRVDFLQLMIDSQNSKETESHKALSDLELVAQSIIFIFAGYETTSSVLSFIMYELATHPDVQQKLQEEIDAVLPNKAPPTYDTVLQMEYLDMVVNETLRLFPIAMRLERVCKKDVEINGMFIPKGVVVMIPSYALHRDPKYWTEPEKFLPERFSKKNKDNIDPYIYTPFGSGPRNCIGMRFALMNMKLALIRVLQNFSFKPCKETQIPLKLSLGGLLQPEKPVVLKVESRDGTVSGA
Voltage-gated inwardly rectifying potassium channel KCNH2 (Homo sapiens), sequence (Q12809 whole entry, looked up): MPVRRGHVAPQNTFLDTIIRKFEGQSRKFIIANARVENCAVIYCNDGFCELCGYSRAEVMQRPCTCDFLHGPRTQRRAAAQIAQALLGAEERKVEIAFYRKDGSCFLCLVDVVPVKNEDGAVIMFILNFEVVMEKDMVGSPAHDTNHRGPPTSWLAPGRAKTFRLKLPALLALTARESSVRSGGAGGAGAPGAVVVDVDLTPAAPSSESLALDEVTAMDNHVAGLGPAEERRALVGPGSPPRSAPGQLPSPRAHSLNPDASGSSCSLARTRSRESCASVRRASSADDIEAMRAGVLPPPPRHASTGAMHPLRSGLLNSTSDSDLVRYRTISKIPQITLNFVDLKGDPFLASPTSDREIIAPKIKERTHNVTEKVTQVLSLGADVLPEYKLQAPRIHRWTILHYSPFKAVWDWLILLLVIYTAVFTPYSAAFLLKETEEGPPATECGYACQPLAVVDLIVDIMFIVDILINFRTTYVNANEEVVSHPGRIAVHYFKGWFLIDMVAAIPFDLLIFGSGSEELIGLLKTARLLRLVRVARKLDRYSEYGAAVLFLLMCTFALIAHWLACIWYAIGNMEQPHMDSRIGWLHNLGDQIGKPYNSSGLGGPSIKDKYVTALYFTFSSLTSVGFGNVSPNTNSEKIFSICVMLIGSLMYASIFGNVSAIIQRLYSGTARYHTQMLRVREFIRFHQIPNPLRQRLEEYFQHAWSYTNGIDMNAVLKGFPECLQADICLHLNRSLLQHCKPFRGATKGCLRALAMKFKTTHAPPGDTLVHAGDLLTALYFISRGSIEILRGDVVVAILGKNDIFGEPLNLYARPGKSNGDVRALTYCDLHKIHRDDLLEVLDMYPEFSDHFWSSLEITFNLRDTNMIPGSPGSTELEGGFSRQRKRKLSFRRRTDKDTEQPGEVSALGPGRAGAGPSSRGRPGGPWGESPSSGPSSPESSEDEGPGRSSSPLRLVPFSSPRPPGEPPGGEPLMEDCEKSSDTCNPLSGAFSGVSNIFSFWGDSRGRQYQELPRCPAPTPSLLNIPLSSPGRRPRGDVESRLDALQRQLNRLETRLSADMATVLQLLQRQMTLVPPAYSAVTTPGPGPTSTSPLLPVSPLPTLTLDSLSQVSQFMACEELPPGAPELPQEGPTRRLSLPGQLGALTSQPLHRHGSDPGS
Cytochrome P450 2C9 (Homo sapiens), sequence (P11712 whole entry, looked up): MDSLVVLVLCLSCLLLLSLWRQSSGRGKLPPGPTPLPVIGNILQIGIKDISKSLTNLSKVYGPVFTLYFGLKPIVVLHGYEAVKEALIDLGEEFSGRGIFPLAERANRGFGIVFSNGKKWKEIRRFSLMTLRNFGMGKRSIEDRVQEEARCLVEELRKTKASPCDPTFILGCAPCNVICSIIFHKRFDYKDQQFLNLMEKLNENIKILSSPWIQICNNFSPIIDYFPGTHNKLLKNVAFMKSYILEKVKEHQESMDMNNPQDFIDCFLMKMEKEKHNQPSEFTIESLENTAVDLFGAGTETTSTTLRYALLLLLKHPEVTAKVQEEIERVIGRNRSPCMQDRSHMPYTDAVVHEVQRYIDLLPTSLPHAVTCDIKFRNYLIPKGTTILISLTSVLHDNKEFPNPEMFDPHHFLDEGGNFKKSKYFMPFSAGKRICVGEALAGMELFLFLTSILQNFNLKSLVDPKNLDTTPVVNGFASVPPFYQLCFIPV

For the compound `[Cl][Sn]([Cl])([Cl])[Cl]`, the Potency entry in assay [1], in assay [2], in assay [3], in assay [6] and in assay [7] was “inactive” each time. Further, the Potency in assay [4] is 81.5 µM (active); in assay [5], 32.4 µM (active).

As to `ClC(Cl)C(Cl)Cl`, the Potency entry in assay [1], in assay [2], in assay [3], in assay [4], in assay [8] and in assay [6] was “inactive” in each case. Moreover, in assay [7], the Potency entry was “inactive”.

Consider `O=C(NCO)NCO`, for which the Potency result in assay [1], in assay [2], in assay [3], in assay [4], in assay [8] and in assay [6] was “inactive” in each case. Also, in assay [7], the Potency result was “inactive”.

For the compound `CC1(C)CON(Cc2ccccc2Cl)C1=O`, the Potency result in assay [1], in assay [2], in assay [3], in assay [6] and in assay [7] was “inactive” each time. In addition, the Potency in assay [4] was 10 µM (active); in assay [5] it was 31.7 µM (active).

Turning to `N#Cc1c(Cl)cccc1Cl`, the Potency entry in assay [1], in assay [2], in assay [3], in assay [4], in assay [8] and in assay [6] was “inactive” throughout. For the same compound, in assay [7], the Potency result was “inactive”.

`C[C@]1(O)CC[C@H]2[C@@H]3CCC4=CC(=O)CC[C@]4(C)[C@@]3(F)[C@@H](O)C[C@@]21C`: the Potency result in assay [1], in assay [2], in assay [3], in assay [6] and in assay [7] was “inactive” in each case. Also, the Potency in assay [4] was 71.4 µM (active).

Take `CC(CCc1ccccc1)NC(C)C(O)c1ccc(O)cc1` (stereo not drawn): the Potency entry in assay [1], in assay [2], in assay [8] and in assay [7] was “inactive” each time. In addition, the values for the Potency in assay [3], in assay [4] and in assay [6] were 0.436 µM (active), 9.77 µM (active) and 4.77 µM (active), respectively.

Turning to `O=C(Oc1ccc(Br)cc1)N1CCN2CCC1CC2`, the Potency result in assay [1], in assay [2], in assay [3], in assay [4], in assay [8] and in assay [7] was “inactive” each time.

For the compound `C=C(C)CN(CC)c1c([N+](=O)[O-])cc(C(F)(F)F)cc1[N+](=O)[O-]`, the Potency result in assay [1], in assay [2], in assay [3] and in assay [7] was “inactive” each time. In addition, the Potency in assay [4] was 28.3 µM (active); in assay [8], 31.7 µM (active).

For `CC1=C(C(=O)Nc2ccccc2)S(=O)(=O)CCO1`, the Potency result in assay [1], in assay [2], in assay [3], in assay [4], in assay [6] and in assay [7] was “inactive” each time.

With `COc1cc(OC)nc(Oc2cccc(Oc3nc(OC)cc(OC)n3)c2C(=O)O)n1`, the Potency entry in assay [1], in assay [2], in assay [3], in assay [4], in assay [8] and in assay [6] was “inactive” in each case. In addition, the Potency entry in assay [7] was “inactive”.

With `Clc1cccc(N2CCNCC2)c1`, the Potency entry in assay [1], in assay [2], in assay [4], in assay [8], in assay [6] and in assay [7] was “inactive” throughout. The Potency in assay [3] is 5.49 µM (active).

Regarding `Cc1cc(C)nc(Nc2ccccc2)n1`, the Potency entry in assay [1], in assay [2], in assay [3], in assay [6] and in assay [7] was “inactive” in each case. Further, in assay [4], the Potency is 79.6 µM (active).

For `CCCCP(CCCC)CCCC`, the Potency entry in assay [1], in assay [2], in assay [6] and in assay [7] was “inactive” throughout. Also, the Potency in assay [3] was 35.6 µM (active); in assay [4] it was 31.7 µM (active).

Consider `COc1cc(C[C@@H](C)N)c(OC)cc1C`, for which the Potency result in assay [1], in assay [2], in assay [4], in assay [8], in assay [6] and in assay [7] was “inactive” each time. Besides, in assay [3], the Potency was 47.9 µM (active).

Regarding `CCCCCCI`, the Potency result in assay [1], in assay [2], in assay [3], in assay [4], in assay [8] and in assay [6] was “inactive” in each case. Besides, the Potency result in assay [7] was “inactive”.

Regarding `COP(=S)(OC)Oc1c(Cl)cc(C)cc1Cl`, the Potency entry in assay [1], in assay [2], in assay [3] and in assay [6] was “inactive” in each case. Further, the Potency in assay [4] was 7.1 µM (active); in assay [8], 8.94 µM (active); in assay [7], 5.03 µM (active).

For the compound `O=C1CN2CCOC2(c2ccccc2Cl)c2cc(Cl)ccc2N1` (stereo not drawn), the Potency entry in assay [1], in assay [2], in assay [5] and in assay [6] was “inactive” each time. For the same compound, the Potency in assay [3] was 8.71 µM (active); in assay [4] it was 6.17 µM (active).

In the case of `CC(C1CC1)C(O)(Cn1cncn1)c1ccc(Cl)cc1` (stereo not drawn), the Potency result in assay [1] and in assay [2] was “inactive” in each case. In addition, the Potency was 35.4 µM (active) in assay [3], 0.354 µM (active) in assay [4], 0.126 µM (active) in assay [8] and 0.888 µM (active) in assay [7].

Turning to `C[N+](=O)[O-]`, the Potency result in assay [1], in assay [2], in assay [3], in assay [4], in assay [8] and in assay [6] was “inactive” in each case. For the same compound, the Potency entry in assay [7] is “inactive”.

As for `CC(Oc1ccc(Oc2ncc(C(F)(F)F)cc2Cl)cc1)C(=O)O` (stereo not drawn), the Potency entry in assay [1], in assay [2], in assay [6] and in assay [7] was “inactive” in each case. The values for the Potency in assay [3], in assay [8] and in assay [5] were 71 µM (active), 35.6 µM (active) and 39.9 µM (active), respectively.

On to `CCCCc1ccc(O)cc1`, for which the Potency result in assay [1], in assay [2], in assay [3], in assay [6] and in assay [7] was “inactive” each time.

In the case of `COC(=O)c1ccccc1S(=O)(=O)NC(=O)N(C)c1nc(C)nc(OC)n1`, the Potency entry in assay [1], in assay [2], in assay [3], in assay [8], in assay [5] and in assay [7] was “inactive” each time.

For the compound `O=P(O)(Oc1ccccc1)Oc1ccccc1`, the Potency result in assay [1], in assay [2], in assay [3], in assay [5], in assay [6] and in assay [7] was “inactive” in each case. Besides, the Potency in assay [8] was 39.9 µM (active).

As for `CC1(C)C(=O)NC(=O)NC1=O`, the Potency entry in assay [1], in assay [2], in assay [3], in assay [8], in assay [6] and in assay [7] was “inactive” each time. In assay [5], the Potency was 35.6 µM (active).

`CC(CC(C#N)(c1ccccc1)c1ccccc1)N(C)C` (stereo not drawn): the Potency entry in assay [1], in assay [2], in assay [8] and in assay [5] was “inactive” each time. The figures for the Potency in assay [3] and in assay [6] were 11.2 µM (active) and 27.4 µM (active), respectively.

With `COC(C)(C)C`, the Potency entry in assay [1], in assay [2], in assay [3], in assay [8], in assay [6] and in assay [7] was “inactive” each time.

Consider `Cc1nnc2n1-c1sc(CCC(=O)N3CCOCC3)cc1C(c1ccccc1Cl)=NC2`, for which the Potency result in assay [1], in assay [2], in assay [3], in assay [8], in assay [5] and in assay [6] was “inactive” each time.

Turning to `CCC#N`, the Potency result in assay [1], in assay [2], in assay [3], in assay [8], in assay [6] and in assay [7] was “inactive” in each case.
